Results with a measured potency or affinity are listed apart. Calls of active or inactive are those of the source. The rule behind the calls is not given here.

This experiment is described as follows: THP-1 cell cytotoxicity, cytotoxicity control, set 4 (AID 504911). Particulars: THP-1 cytotoxicity; series mostly up to 100 µM.
Consider `CC[C@@H](CO)NCCN[C@@H](CC)CO`, for which the call was inactive.
With `Cc1nc(SCC(=O)NCCC(C)C)[nH]c(=O)c1C`, the result was inactive.
Under `CN1CCC(NC(=O)CSc2nc3ccccc3c(=O)[nH]2)CC1` stands “inactive”; under `Cc1cc(=O)[nH]c(SCC(=O)NC2CCCCC2)n1`, “inactive”; under `Cn1c(SCC(=O)NC2CCCCC2)nc2ccccc2c1=O`, “inactive”.
As for `Cc1cc(=O)[nH]c(=S)[nH]1`, the result was inactive.
To `Cc1[nH]c(=S)[nH]c(=O)c1C` belongs “inactive”; to `COc1ccc(NC(=O)CSc2nc3ccccc3c(=O)[nH]2)cc1`, “inactive”.
For the compound `Cc1c[nH]c(=S)[nH]c1=O`, the result was inactive.
Under `CCC(Sc1nc2ccccc2c(=O)[nH]1)C(=O)Nc1cccc(OC)c1` (configuration not stated) stands “inactive”; under `CN[C@@H]1[C@H](O[C@H]2[C@H](O[C@H]3[C@H](O)[C@@H](O)[C@H](N=C(N)N)[C@@H](O)[C@@H]3N=C(N)N)O[C@@H](C)[C@]2(O)C=O)O[C@@H](CO)[C@H](O)[C@H]1O`, “inactive”.
To `CC1CCN(C(=O)CSc2nc3ccccc3c(=O)[nH]2)CC1` belongs “inactive”; to `COc1c(N2CCNC(C)C2)c(F)cc2c(=O)c(C(=O)O)cn(C3CC3)c12` (configuration not stated), “inactive”.
Take `NC[C@H]1O[C@H](O[C@H]2[C@H](O)[C@@H](O[C@H]3O[C@H](CO)[C@@H](O)[C@H](N)[C@H]3O)[C@H](N)C[C@@H]2N)[C@H](O)[C@@H](O)[C@@H]1O`: the compound was called inactive.
To `O=c1[nH]c(=S)[nH]c2ccccc12` belongs “inactive”; to `CCC(Sc1nc2c(c(=O)[nH]1)CCC2)C(=O)Nc1cccc(OC)c1` (configuration not stated), “inactive”; to `NC(=O)CSc1nc2ccccc2c(=O)[nH]1`, “inactive”.
To `Cc1cnc(SCC(=O)NC2CCCCC2)[nH]c1=O` belongs “inactive”; to `Cc1nc(SCC(N)=O)[nH]c(=O)c1C`, “inactive”.
In the case of `O=C(CSc1nc2ccccc2c(=O)[nH]1)NC1CCCCC1`, the call was inactive.
Under `Nc1cc(=O)[nH]c(SCC(=O)NC2CCCCC2)n1` stands “inactive”; under `NNC(=O)c1ccncc1`, “inactive”; under `CCOC1OC(=O)C(Cl)=C1Nc1ccccc1C` (configuration not stated), “inactive”.
To `CN(C)C(=O)CSc1nc2ccccc2c(=O)[nH]1` belongs “inactive”.
As to `Cc1nc(SCC(=O)NC2CCCCC2)[nH]c(=O)c1C`, the call was inactive.
To `Cc1ccc(NC(=O)CSc2nc3ccccc3c(=O)[nH]2)cc1Cl` belongs “inactive”; to `CCC(Sc1nc2ccccc2c(=O)[nH]1)C(=O)NC1CCCCC1` (configuration not stated), “inactive”; to `COC(=O)c1ccc(CNc2c(N3CCCC3)c(=O)c2=O)cc1`, “inactive”.
To `Cc1nc(SCC(=O)NC2CCCC2)[nH]c(=O)c1C` belongs “inactive”; to `CCOC(=O)CSc1nc(C)c(C)c(=O)[nH]1`, “inactive”.
To `Cc1ccc(NC(=O)COC(=O)CCc2c[nH]c3ccccc23)cc1[N+](=O)[O-]` belongs “inactive”; to `CC(C)CCNC(=O)CSc1nc2c(c(=O)[nH]1)CCC2`, “inactive”.

The values above are taken from PubChem BioAssay AID504911 (Southern Research Specialized Biocontainment Screening …, 2011).
